# Activity calls are given as the source filed them. The calls were made as follows: active = hit-call score of the fitted dose curve at least 0.9, where 1 is the maximum; inactive = score below 0.9.
# Test system: not listed separately
# Experiment: ATG_SREBP_CIS: Attagene CIS-FACTORIAL HepG2 Assay for human Sterol Regulatory Element Binding (SREBP) (AID 2282962)
# Conditions: HepG2 Attagene cis-factorial SREBP reporter, mRNA; actives raise or lower the signal
# In short: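 Transfected HepG2 (cis-regulated reporter library, endogenous TFs) → compound 24 h → total RNA → oligo(dT) RT → reporter-specific PCR → FAM primer extension, HpaI cut → CE fluorescence. Fit bidirectional vs DMSO.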
Compound,outcome,AC50
CCNc1cccc(C)c1,inactive,
COc1cccc2c1C(=O)c1c(O)c3c(c(O)c1C2=O)C[C@@](O)(C(=O)CO)C[C@@H]3O[C@H]1C[C@H](N)[C@H](O)[C@H](C)O1,,0.909 µM (active)
CN[C@H]1CC[C@@H](c2ccc(Cl)c(Cl)c2)c2ccc(S(N)(=O)=O)cc21,,3.7 µM (active)
O=c1c(O)c(-c2ccc(O)c(O)c2)oc2cc(O)cc(O)c12,inactive,
NCC1(Cc2noc(=O)[nH]2)CCCCC1,inactive,
Oc1ccc2ccccc2c1N=Nc1ccccc1,inactive,
Cc1ccccc1Cl,inactive,
C[C@]12C=CC(=O)C=C1CC[C@@H]1[C@@H]2C(=O)C[C@@]2(C)[C@H]1CC[C@]2(O)C(=O)CO,inactive,
COc1cc(C=O)ccc1O,inactive,
CCCCCCCCCCC,inactive,
Cc1cccc(C)c1O,inactive,
CCCCC(CC)COC(=O)CC(C(=O)OCC(CC)CCCC)S(=O)(=O)O (stereo not given),,14.2 µM (active)
CC(=O)OCCOCCOCCOC(C)=O,inactive,
CC1=C(/C=C/C(C)=C/C=C/C(C)=C/CO)C(C)(C)CCC1,inactive,
CC(C)(C)c1cc(O)c(C(C)(C)C)cc1O,,7.79 µM (active)
CNC(=O)[C@H]1O[C@@H](n2cnc3c(NCc4cc(Cl)ccc4OCc4cc(C)no4)ncnc32)[C@H](O)[C@@H]1N,inactive,
COc1cc(S(=O)(=O)O)c(C)cc1N=Nc1c(O)ccc2cc(S(=O)(=O)O)ccc12,inactive,
CC(=O)C(C)=CC1C(C)=CCCC1(C)C (stereo not given),inactive,
Cc1ccc(C)c(C)c1,inactive,
COc1ccc(S(=O)(=O)N2C(=O)[C@@](c3ccccc3OC)(N3C[C@H](O)C[C@H]3C(=O)N(C)C)c3cc(Cl)ccc32)c(OC)c1,inactive,
COc1ccc(C)cc1N,inactive,
CCCCN(CCCC)CCCC,inactive,
CCCCc1ccc2c(n1)[C@@H](c1ccc(OC)cc1C[C@H](C)C(=O)O)[C@H](C(=O)O)[C@H]2c1ccc2c(c1)OCO2,inactive,
CCCCCCC(=O)OCC,inactive,
COc1cc(/C=C/C(=O)CC(=O)/C=C/c2ccc(O)c(OC)c2)ccc1O,,56.8 µM (active)
CCc1c(C(=O)NN2CCCCC2)nn(-c2ccc(Cl)cc2Cl)c1-c1ccc(Br)cc1,,0.719 µM (active)
CC(=O)OC/C=C(\C)CCC=C(C)C,inactive,
CCCCCCOCCO,inactive,
CCOc1ccc2c(c1)C(C)=CC(C)(C)N2,inactive,
CCCCOC(=O)CCCCCCCCC(=O)OCCCC,inactive,

# Molecular target: Signal transducer and activator of transcription 3 (Homo sapiens) (UniProt P40763)
# Sequence (P40763 whole entry, looked up): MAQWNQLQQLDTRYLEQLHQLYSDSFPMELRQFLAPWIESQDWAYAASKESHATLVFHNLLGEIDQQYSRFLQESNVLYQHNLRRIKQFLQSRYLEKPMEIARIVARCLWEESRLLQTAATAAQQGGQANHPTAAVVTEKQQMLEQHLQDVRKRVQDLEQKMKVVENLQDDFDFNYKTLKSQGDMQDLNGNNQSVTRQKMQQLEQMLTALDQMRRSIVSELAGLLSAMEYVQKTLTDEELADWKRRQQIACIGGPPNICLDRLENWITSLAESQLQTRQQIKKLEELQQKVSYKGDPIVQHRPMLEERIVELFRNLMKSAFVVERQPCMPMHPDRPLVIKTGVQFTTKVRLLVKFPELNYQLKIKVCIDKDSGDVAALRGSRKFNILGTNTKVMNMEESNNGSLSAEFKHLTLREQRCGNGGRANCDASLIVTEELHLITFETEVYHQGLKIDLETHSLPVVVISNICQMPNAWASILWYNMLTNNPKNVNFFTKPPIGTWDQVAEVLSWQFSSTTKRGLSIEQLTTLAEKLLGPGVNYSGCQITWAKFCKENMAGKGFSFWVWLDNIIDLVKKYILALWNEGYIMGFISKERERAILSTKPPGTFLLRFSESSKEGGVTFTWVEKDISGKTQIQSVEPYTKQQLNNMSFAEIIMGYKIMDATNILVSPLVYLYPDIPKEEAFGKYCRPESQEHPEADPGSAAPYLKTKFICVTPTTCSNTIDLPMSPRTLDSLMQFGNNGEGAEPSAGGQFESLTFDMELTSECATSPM
# Experiment: ATG_STAT3_CIS: Attagene CIS-FACTORIAL HepG2 Assay for human Signal Transducer and Activator of Transcription 3 (STAT3) (AID 2282963)
# Conditions: HepG2, Attagene cis-factorial STAT3 reporter transcription; actives raise or lower the signal
# In short: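 HepG2 cells transiently transfected with cis-element-driven multiple reporter transcription units; after 24 h chemical exposure, reporter mRNA measured by RT-PCR, 6-FAM primer-extension labelling, HpaI digestion and capillary electrophoresis. Bidirectional fitting versus DMSO baseline.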
row,Compound,outcome
1,CCNc1cccc(C)c1,inactive
2,COc1cccc2c1C(=O)c1c(O)c3c(c(O)c1C2=O)C[C@@](O)(C(=O)CO)C[C@@H]3O[C@H]1C[C@H](N)[C@H](O)[C@H](C)O1,inactive
3,CN[C@H]1CC[C@@H](c2ccc(Cl)c(Cl)c2)c2ccc(S(N)(=O)=O)cc21,inactive
4,O=c1c(O)c(-c2ccc(O)c(O)c2)oc2cc(O)cc(O)c12,inactive
5,NCC1(Cc2noc(=O)[nH]2)CCCCC1,inactive
6,Oc1ccc2ccccc2c1N=Nc1ccccc1,inactive
7,Cc1ccccc1Cl,inactive
8,C[C@]12C=CC(=O)C=C1CC[C@@H]1[C@@H]2C(=O)C[C@@]2(C)[C@H]1CC[C@]2(O)C(=O)CO,inactive
9,COc1cc(C=O)ccc1O,inactive
10,CCCCCCCCCCC,inactive
11,Cc1cccc(C)c1O,inactive
12,CCCCC(CC)COC(=O)CC(C(=O)OCC(CC)CCCC)S(=O)(=O)O (stereo not given),inactive
13,CC(=O)OCCOCCOCCOC(C)=O,inactive
14,CC1=C(/C=C/C(C)=C/C=C/C(C)=C/CO)C(C)(C)CCC1,inactive
15,CC(C)(C)c1cc(O)c(C(C)(C)C)cc1O,inactive
16,CNC(=O)[C@H]1O[C@@H](n2cnc3c(NCc4cc(Cl)ccc4OCc4cc(C)no4)ncnc32)[C@H](O)[C@@H]1N,inactive
17,COc1cc(S(=O)(=O)O)c(C)cc1N=Nc1c(O)ccc2cc(S(=O)(=O)O)ccc12,inactive
18,CC(=O)C(C)=CC1C(C)=CCCC1(C)C (stereo not given),inactive
19,Cc1ccc(C)c(C)c1,inactive
20,COc1ccc(S(=O)(=O)N2C(=O)[C@@](c3ccccc3OC)(N3C[C@H](O)C[C@H]3C(=O)N(C)C)c3cc(Cl)ccc32)c(OC)c1,inactive
21,COc1ccc(C)cc1N,inactive
22,CCCCN(CCCC)CCCC,inactive
23,CCCCc1ccc2c(n1)[C@@H](c1ccc(OC)cc1C[C@H](C)C(=O)O)[C@H](C(=O)O)[C@H]2c1ccc2c(c1)OCO2,inactive
24,CCCCCCC(=O)OCC,inactive
25,COc1cc(/C=C/C(=O)CC(=O)/C=C/c2ccc(O)c(OC)c2)ccc1O,inactive
26,CCc1c(C(=O)NN2CCCCC2)nn(-c2ccc(Cl)cc2Cl)c1-c1ccc(Br)cc1,inactive
27,CC(=O)OC/C=C(\C)CCC=C(C)C,inactive
28,CCCCCCOCCO,inactive
29,CCOc1ccc2c(c1)C(C)=CC(C)(C)N2,inactive
30,CCCCOC(=O)CCCCCCCCC(=O)OCCCC,inactive
